# Assay outcomes as filed in PubChem BioAssay.
# Rows were chosen to be rich in hits. Some 3% of all compounds tested hit in one or more screens of this group.
# IP6K1 inhibitor – blocks human inositol hexakisphosphate kinase 1; Q92551; IP6K1 kinase, ADP-Glo luminescence, 2 h; stronger effect = lower value; activity change, % (series mostly up to about 58 µM); 140,000 tested, 0.81% active; AID 1645851; in the data active = activity change below about -25%
# Target sequence (Q92551 whole entry, looked up): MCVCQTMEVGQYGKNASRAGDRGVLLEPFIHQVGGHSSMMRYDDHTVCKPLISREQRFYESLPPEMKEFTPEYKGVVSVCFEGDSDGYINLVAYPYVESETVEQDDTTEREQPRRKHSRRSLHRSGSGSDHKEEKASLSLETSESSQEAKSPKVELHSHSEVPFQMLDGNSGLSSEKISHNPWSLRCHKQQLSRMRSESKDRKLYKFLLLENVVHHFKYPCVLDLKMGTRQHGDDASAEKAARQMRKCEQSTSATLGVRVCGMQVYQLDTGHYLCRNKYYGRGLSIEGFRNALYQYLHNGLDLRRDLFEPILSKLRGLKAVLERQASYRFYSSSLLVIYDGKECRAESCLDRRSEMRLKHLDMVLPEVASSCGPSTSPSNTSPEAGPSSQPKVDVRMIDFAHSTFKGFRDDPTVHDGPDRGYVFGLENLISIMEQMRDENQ
#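 ADP-Glo luminescence measures ADP made by human IP6K1 during a 2 h RT reaction with ATP/IP6 (mix at 1.3 mM/130 uM); top library doses 57.5 and 19.1 uM final.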
# SNCA expr inhib – inhibitors of alpha-synuclein (SNCA) gene expression. HEK-293 SNCA-luciferase knock-in, luminescence, 24 h. Potency, µM (doses to about 57.2 µM), actives largely listed as inhibitors. 140,000 tested, 0.17% active. AID 1671194; also: nearly all actives have a fitted effect of over 45% in size
# KDM5B inh – KDM5B demethylase inhibition | Q9UGL1 | KDM5B demethylase, FDH-coupled NADH fluorescence (FDH is formaldehyde dehydrogenase) | Potency, µM (doses to about 57.7 µM), hits mostly inhibitors | 220,000 tested, 2.6% active | AID 1347165; also: nearly all actives have a fitted effect of over 70% in size
#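 Coupled FDH/NAD⁺ fluorescence readout. KDM5BΔAP 200 nM final; compound titration, 10 min RT preincubation; substrate mix 12.5 µM H3K4me3, 25 µM 2-OG, 50 µM Fe(II), 100 µM ascorbate, 0.25 mM NAD⁺, 0.25 U/mL FDH; ΔRFU over 30 min.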
# HEK293 viab – cell viability loss counter-screen; HEK-293-SNCA-luc viability, GF-AFC fluorescence, 24 h; Potency, µM (top dose mostly 57.1 µM), most hits filed as cytotoxic; 150,000 tested, 0.12% active; AID 1671193; also: nearly all actives have a fitted effect of over 30% in size
#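 HEK-293-SNCA-luc cells (1500/well) plated 24 h, then exposed 24 h to a dilution series; GF-AFC added 30 min at 37C, fluorescence 405/540 nm; normalised to medium-only and DMSO wells, Hill fit.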
# IP6K1 conf – confirmation of human IP6K1 inhibitors; shares compounds with IP6K1 inhibitor; recombinant IP6K1 kinase, ADP-Glo luminescence, 2 h; Potency, µM (doses to about 49 µM), usual class: inhibitors; 1,200 tested, 13% active; AID 1645852; also: nearly all actives have a fitted effect of over 65% in size
# A number is an active result; i = inactive; ? = inconclusive; nt = not tested or not shown. Unless noted, calls follow the shape of the dose curve; as a rule, active = well fitted curve in the direction sought with a large enough effect; inconclusive = small, poorly fitted or top-dose-only effect, or another doubt; inactive = no such curve, though single readings can be large; an effect the other way counts as inactive or inconclusive.
SMILES,IP6K1 inhibitor,SNCA expr inhib,KDM5B inh,HEK293 viab,IP6K1 conf
O=C1CC(c2ccccc2)Cc2[nH]c(=O)c(C(=O)Nc3cccc(F)c3)cc21 (stereo not given),-93,i,?,i,i
C[C@]12CC[C@H](O)CC1=CCC1C2CC[C@]2(C)C(n3cnc4ccccc43)=CCC12 (stereo not given in full),-26,i,nt,i,?
CCn1cnc2c(=O)oc3ccc(S(=O)(=O)N4CCN(c5cc(C)ccc5C)CC4)cc3c21,-28,i,i,i,i
Cc1ccc2c(c1)N(C(=O)N1CCC(C(=O)NCCC3=CCCCC3)CC1)CC(C)O2 (stereo not given),-38.9,i,i,i,i
CC(=O)c1ccc(NC(=O)CCc2ncc(-c3ccc(C)cc3)o2)cc1,nt,nt,i,nt,nt
Cc1cc(C2=NNC(=NC(C)(C)C)SC2)c(C)n1C1CC1,nt,nt,i,nt,nt
Cc1cccc(N2CCN(c3cc(C(=O)O)c4cc(NC(=O)C(C)(C)C)ccc4n3)CC2)c1,nt,nt,i,nt,nt
CN1CCN(Cc2ccc(-c3cnc4[nH]cc(-c5ccc6[nH]ccc6c5)c4c3)cc2)CC1,-46.6,nt,nt,i,9.2µM
COc1cccc(-c2noc(CC3CCN(C(=O)COc4cccc(C)c4)CC3)n2)c1,-25,i,?,i,i
CC(C)Cc1nn2c(=O)cc(COC(=O)c3ccccc3NC(=O)c3ccccc3)nc2s1,-28,i,i,i,i
C=C(C)CN1CCC(CC(N)=O)CC1,nt,nt,i,nt,nt
Cc1ccc(/C=C/c2nc3ccccc3[nH]2)cc1,-41,i,?,i,10µM
Cc1ccc(-c2cc(C(F)(F)F)c(C#N)c(SCC(=O)O)n2)cc1,-34.6,i,?,i,i
CC(C)Cc1nc(CN(C)C(=O)c2cccc(CCC(C)(C)O)c2)no1,-32,?,i,i,i
O=C(Nc1ccc(Cl)cc1)c1cc(-c2ccc[nH]2)n[nH]1,i,i,i,i,i
O=C(Nc1cc2cc[nH]c2cn1)c1ccccc1,-28.1,1.52µM,nt,?,?
CN(c1cc(=O)c2ccnc(-c3cccc(C(F)(F)F)c3)c2o1)C1CCOCC1,-34,i,28µM,i,?
COCCNC(=O)c1ccc2c(=O)n(CCc3ccccc3)c(SCC(=O)CC(=O)OC)nc2c1,-25,i,i,i,i
Cc1c(Cl)cccc1-n1ncc(C(=O)Nc2ccc(Br)cc2F)c1C1CCNCC1,-26,i,?,i,?
CC(C)c1noc(-c2cccn3c(CNC(=O)Cc4cccc(F)c4)nnc23)n1,i,i,?,i,nt
Cc1ccc2c(c1)cc(C(=O)NCCc1ccccc1)n2C,nt,nt,i,nt,nt
Nc1cccc(-c2ccc(N3CCCCC3)nn2)c1,-27,1.8µM,i,i,?
Cc1cn2nc(C(=O)Nc3ccc4c(c3)OCO4)cc2c(N(C)Cc2ccccc2)n1,i,i,?,i,nt
O=C(c1ccc(Cl)cc1)N1CCC(N2CCCC2)CC1,i,i,i,i,nt
Fc1ccc(CNC(=S)Nc2ccccc2)cc1,nt,nt,i,nt,nt
SMILES,IP6K1 inhibitor,SNCA expr inhib,KDM5B inh,HEK293 viab,IP6K1 conf
CCN(C(=O)CSc1nnc(N2CCOCC2)n1-c1ccccc1)C1=CCCC1,nt,nt,i,nt,nt
FC(F)(F)C(Oc1nc(N2CCOCC2)nc(N2CCOCC2)n1)C(F)(F)F,nt,nt,i,nt,nt
Cc1ccc(Cl)cc1NC(=O)c1csnn1,-37,i,i,i,?
CC(C)c1ccc(C(C)NC(=O)c2cccc(N(C)C)c2)cc1 (stereo not given),nt,nt,i,nt,nt
C[C@]1(C2CCCC2)Cc2cc(OCC(=O)O)c(Cl)c(Cl)c2C1=O,-42,nt,nt,i,7.3µM
CCc1ccc(NC(=O)c2cc(-c3ccc[nH]3)n[nH]2)cc1,i,i,i,i,nt
COC(=O)N1CCN(c2ccc3nnc(-c4ccccc4)n3n2)CC1,i,nt,nt,nt,nt
Cc1cnc(Nc2ccc(CN3CCOCC3)cc2)nc1Nc1cccc(S(=O)(=O)NC(C)(C)C)c1,i,i,nt,?,i
Cc1cc2c(cc1S(=O)(=O)NCc1ccc(F)cc1)n(C)c(=O)c(=O)n2C,-26,i,?,i,i
COc1ccc(OCC2CN(Cc3cccs3)C(=O)c3cccnc3O2)cc1 (stereo not given),i,nt,nt,nt,nt
CCN(Cc1ccc(OC)c(F)c1)C(=O)COC(=O)c1nn(CC)c(=O)c2ccccc12,nt,nt,i,nt,nt
Cc1c(-c2ccccc2F)[nH]c2ccc(CNC(=O)CCC3=NNC(=O)CC3)cc12,i,i,?,i,nt
Cc1cc(C)c(NC(=O)CSc2ncnc3ccccc23)c(C)c1,nt,nt,i,nt,nt
CCCCCCCCCCCCSCC(=O)O,nt,nt,i,nt,nt
NC(=O)c1cccc(CC2CCN(C(=O)c3ccnc(-n4cnnc4)c3)C2)c1 (stereo not given),-27,i,i,i,i
Cc1ccc(C(=O)Nc2ccc(CN3CCN(C)CC3)c(C(F)(F)F)c2)cc1C#Cc1cnc2[nH]ncc2c1,-61,nt,nt,?,7.3µM
NC(=O)C(c1ccccc1)(c1ccccc1)c1ccccc1,nt,nt,i,nt,nt
Cc1ccc(CN2CCc3nc(N4CCN(c5ncccn5)CC4)ncc3C2)cc1,i,i,?,i,nt
c1ccc(-c2ccc(N3CC[C@@]4(CCCNC4)C3)cc2)cc1,nt,i,nt,i,nt
Cc1ccc(S(=O)(=O)Nc2cccc(-c3cn4cccc(C)c4n3)c2)cc1,-26,i,i,i,i
CN1CCC2(C1)CN(Cc1ccccc1)c1ccc(C(=O)Nc3ccc(F)cc3)cc12 (stereo not given),i,i,?,i,nt
COc1ccc(CCNC(=O)c2nc3cccnc3n(CC(C)C)c2=O)cc1,i,i,nt,i,nt
CC(C)c1ccc(-c2cc(=O)c3ccccc3o2)cc1,-78,nt,nt,i,3.3µM
CCCC(O)CN1CCC(=O)N(Cc2ccccc2)Cc2cc(F)ccc21 (stereo not given),i,nt,nt,nt,nt
CC(C)C[C@H](NC(=O)CNC(=O)OCc1ccccc1)C(=O)N[C@@H](Cc1ccccc1)C(=O)CCl,i,nt,nt,24µM,nt
SMILES,IP6K1 inhibitor,SNCA expr inhib,KDM5B inh,HEK293 viab,IP6K1 conf
c1ccc(C2=Nn3c(nnc3-c3ccncc3)SC2)cc1,nt,nt,nt,nt,i
COc1ccc(-n2c(=O)c3c(n2Cc2ccccc2)CN(CCCc2ccccc2)CC3)cc1,-28,i,i,?,i
COc1ccc(CN2CC(c3ncc4c(-c5ccccc5)nccn34)C2)cc1O,i,i,?,i,nt
CCC(CC)C(=O)NC[C@@H]1C=C(C)[C@H](Cc2nc3ccccc3n2C)C[C@H]1C(C)C,i,?,i,?,nt
Cc1ccc(C2Cn3nnc(C(=O)N4CCC(C(=O)NC5CCC(C)CC5)CC4)c3CO2)cc1 (stereo not given),-30,i,i,i,i
CCOc1ccccc1-c1noc(COC(=O)Cc2n[nH]c(=O)c3ccccc23)n1,nt,nt,i,nt,nt
COc1cc(OC)c(NC(=O)C2=C(C)C(=O)OC23CCCCCC3)cc1Cl,-100,i,i,i,i
COc1ccc2nc(N3CCN(C(=O)CS(=O)(=O)c4ccc(C)cc4)CC3)sc2c1,-29,i,i,i,i
CN(Cc1ccc(C(=O)NCC(F)(F)F)cc1)c1nc2ccccc2o1,nt,nt,i,nt,nt
CCNC(=O)NC(=O)CN(CCC1CCCCC1)CC(N)=O,nt,nt,i,nt,nt
O=C(C1CCCN(C2CCN(c3ncnc4sccc34)CC2)C1)N1CCCC1 (stereo not given),-28,?,?,i,i
CC(C)c1noc(-c2cccn3c(CNC(=O)c4ccccc4F)nnc23)n1,i,?,?,i,nt
